This passage reports outcome and AC50 results from PubChem BioAssay (EPA / NIEHS).

Several values for one entry are separate records, joined by “and”; a condition that tells them apart may be missing. Equal values may be shown once. Some compounds were tested as several samples or in several runs, with calls that do not always agree. Activity calls are given as the source filed them. How the source made its calls: active means hit-call score of the fitted dose curve at least 0.9, where 1 is the maximum; inactive means score below 0.9.

A short description of assay [1]: ATG_GLI_CIS: Attagene CIS-FACTORIAL HepG2 Assay for human Zinc Finger Protein GLI1 (AID 2282945). The settings on record: HepG2, Attagene cis-factorial reporter mRNA, GLI element; actives raise or lower the signal. The method, boiled down:
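Bidirectional curve fits relative to DMSO, using reporter mRNA levels from RT-PCR plus capillary electrophoresis. Cells were HepG2 transiently carrying cis-regulated reporter constructs, harvested 24 h after dosing.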

Assay [2] addresses Bile acid receptor (Homo sapiens) (UniProt Q96RI1). Put plainly: ATG_IR1_CIS: Attagene CIS-FACTORIAL HepG2 Assay for human Nuclear Receptor Subfamily 1 Group H Member 4 (NR1H4), IR1 submotif (AID 2282946). Conditions: IR1 reporter transcription, actives raise or lower the signal. Summed up: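 HepG2 cells transiently transfected with multiplexed cis-element reporter units read endogenous transcription factor activity. After 24 h compound exposure, reporter mRNA was quantified by RT-PCR, fluorescent labelling, HpaI digestion and capillary electrophoresis; bidirectional fitting versus DMSO baseline.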

A short description of assay [3]: ATG_GRE_CIS: Attagene CIS-FACTORIAL HepG2 Assay for human Glucocorticoid Response Elements (GRE) (AID 2282947). The settings on record: HepG2 GRE cis-reporter, Attagene multiplex mRNA; actives raise or lower the signal. The method, boiled down: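 Multiplexed cis-reporter mRNA induction, HepG2, 24 h post-dose. RT-PCR, FAM-labelled, HpaI-digested amplicons by CE. Bidirectional fit vs DMSO.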

Assay [4] can be described thus: ATG_ISRE_CIS: Attagene CIS-FACTORIAL HepG2 Assay for human Interferon Regulatory Factor 1 (IRF1) binding to an Interferon-Stimulated Response Element (ISRE) (AID 2282948). The settings on record: HepG2 ISRE cis-reporter (Attagene), mRNA transcription readout; actives raise or lower the signal. The method, boiled down: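 Uses HepG2 liver cells transfected with cis-regulated reporters and measures mRNA 24 h post-dosing through RT-PCR, primer-extension labelling and capillary electrophoresis, with DMSO as negative control.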

The nature of assay [5]: ATG_M_32_CIS: Attagene CIS-FACTORIAL HepG2 Assay for M32 Transcription Factor (Internal Marker) (AID 2282949).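 Further: background control marker of the multiplexed CIS panel rather than a real target.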 The settings on record: HepG2 Attagene cis-factorial M32 reporter, mRNA; actives raise or lower the signal. The method, boiled down:
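Transient MRTU transfection of HepG2; 24 h compound treatment; TriZol RNA, oligo(dT) RT, reporter PCR, 6-FAM primer extension, HpaI cut, CE. Gain/loss of signal vs DMSO.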

A short description of assay [6]: ATG_M_06_CIS: Attagene CIS-FACTORIAL HepG2 Assay for M06 Transcription Factor (Internal Marker) (AID 2282950). The settings on record: HepG2 Attagene CIS-FACTORIAL M06 internal marker reporter; actives raise or lower the signal. Summed up: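 HepG2 liver cells, 24 h exposure. Reporter transcripts from transfected cis-element constructs quantified by RT-PCR/capillary electrophoresis fluorescence. Bidirectional curve fit against DMSO.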

The target of assay [7] is Hypoxia-inducible factor 1-alpha (Homo sapiens) (UniProt Q16665). In words: ATG_HIF1a_CIS: Attagene CIS-FACTORIAL HepG2 Assay for human Hypoxia Inducible Factor 1 (HIF1A) (AID 2282951). The settings on record: HepG2 Attagene cis-factorial HIF1a reporter transcription; actives raise or lower the signal. The method, boiled down: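 After 24 h chemical exposure of reporter-transfected HepG2 cells, reporter cDNA was PCR-amplified, labelled by 6-FAM primer extension (2 min 95 C, 20 s 68 C, 10 min 72 C), HpaI-cut (2 h, 37 C) and analysed by CE.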

Assay [8] concerns the target Hepatocyte nuclear factor 6 (Homo sapiens) (UniProt Q9UBC0). In words: ATG_HNF6_CIS: Attagene CIS-FACTORIAL HepG2 Assay for human Hepatocyte Nuclear Factor 6 (HNF6) (AID 2282952). The settings on record: HepG2 Attagene cis-factorial HNF6 reporter transcription; actives raise or lower the signal. Summed up: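 Endogenous transcription factor activity in human HepG2 liver cells was captured through cis-regulated reporter constructs. After 24 h treatment, reporter mRNA was measured by RT-PCR with capillary electrophoresis, and activity was fitted in both directions relative to DMSO.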

Assay [9] can be described thus: ATG_MRE_CIS: Attagene CIS-FACTORIAL HepG2 Assay for human Metal Responsive Element (MRE) (AID 2282954). Conditions: HepG2 MRE cis-reporter transcription, Attagene multiplex; actives raise or lower the signal. Summed up: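 Multiplexed cis-reporter assay in human HepG2 liver cells, 24 h incubation with test chemical. Reporter transcripts measured by RT-PCR and capillary electrophoresis; values from bidirectional curve fitting versus DMSO.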

For assay [10], the target named is Heat shock factor protein 1 (Homo sapiens) (UniProt Q00613). In words: ATG_HSE_CIS: Attagene CIS-FACTORIAL HepG2 Assay for human Heat Shock Transcription Factor 1 (HSE) (AID 2282953). The settings on record: HepG2 HSE cis-reporter, Attagene RNA transcription; actives raise or lower the signal. Summed up: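 Endogenous transcription factor activity captured via cis-promoter reporter units transfected into HepG2; treatment lasted 24 h. Fluorescence intensity of reporter fragments analysed with bidirectional curve fitting, DMSO baseline.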
Chain of Heat shock factor protein 1 (Homo sapiens) (Q00613 whole entry, looked up, the tested form may be a part): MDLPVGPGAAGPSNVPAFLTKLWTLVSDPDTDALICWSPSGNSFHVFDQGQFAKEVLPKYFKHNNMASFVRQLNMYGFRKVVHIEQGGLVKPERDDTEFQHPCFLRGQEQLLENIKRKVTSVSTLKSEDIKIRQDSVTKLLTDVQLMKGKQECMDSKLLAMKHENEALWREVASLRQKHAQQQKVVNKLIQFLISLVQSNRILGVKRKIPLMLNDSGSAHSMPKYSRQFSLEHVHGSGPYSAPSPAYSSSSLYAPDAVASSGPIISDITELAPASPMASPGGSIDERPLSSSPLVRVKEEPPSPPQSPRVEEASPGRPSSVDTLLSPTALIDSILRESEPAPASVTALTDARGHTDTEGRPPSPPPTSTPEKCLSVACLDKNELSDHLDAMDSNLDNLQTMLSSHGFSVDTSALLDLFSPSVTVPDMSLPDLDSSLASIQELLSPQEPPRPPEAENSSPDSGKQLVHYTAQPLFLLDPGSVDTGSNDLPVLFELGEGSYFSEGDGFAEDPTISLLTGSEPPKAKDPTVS

Chain of Hepatocyte nuclear factor 6 (Homo sapiens) (Q9UBC0 whole entry, looked up): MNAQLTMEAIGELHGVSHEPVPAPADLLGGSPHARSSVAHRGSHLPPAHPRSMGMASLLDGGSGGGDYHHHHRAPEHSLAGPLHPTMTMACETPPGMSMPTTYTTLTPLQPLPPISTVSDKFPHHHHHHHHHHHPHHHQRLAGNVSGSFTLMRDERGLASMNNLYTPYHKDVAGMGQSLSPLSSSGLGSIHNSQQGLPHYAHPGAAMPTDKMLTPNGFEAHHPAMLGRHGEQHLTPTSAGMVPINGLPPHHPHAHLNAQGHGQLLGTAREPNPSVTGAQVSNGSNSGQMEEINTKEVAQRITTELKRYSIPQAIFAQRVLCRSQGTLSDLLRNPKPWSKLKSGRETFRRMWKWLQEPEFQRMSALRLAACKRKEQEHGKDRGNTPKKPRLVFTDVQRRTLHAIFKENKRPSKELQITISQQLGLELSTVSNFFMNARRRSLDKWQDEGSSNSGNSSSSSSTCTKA
Chain of Hypoxia-inducible factor 1-alpha (Homo sapiens) (Q16665 whole entry, looked up): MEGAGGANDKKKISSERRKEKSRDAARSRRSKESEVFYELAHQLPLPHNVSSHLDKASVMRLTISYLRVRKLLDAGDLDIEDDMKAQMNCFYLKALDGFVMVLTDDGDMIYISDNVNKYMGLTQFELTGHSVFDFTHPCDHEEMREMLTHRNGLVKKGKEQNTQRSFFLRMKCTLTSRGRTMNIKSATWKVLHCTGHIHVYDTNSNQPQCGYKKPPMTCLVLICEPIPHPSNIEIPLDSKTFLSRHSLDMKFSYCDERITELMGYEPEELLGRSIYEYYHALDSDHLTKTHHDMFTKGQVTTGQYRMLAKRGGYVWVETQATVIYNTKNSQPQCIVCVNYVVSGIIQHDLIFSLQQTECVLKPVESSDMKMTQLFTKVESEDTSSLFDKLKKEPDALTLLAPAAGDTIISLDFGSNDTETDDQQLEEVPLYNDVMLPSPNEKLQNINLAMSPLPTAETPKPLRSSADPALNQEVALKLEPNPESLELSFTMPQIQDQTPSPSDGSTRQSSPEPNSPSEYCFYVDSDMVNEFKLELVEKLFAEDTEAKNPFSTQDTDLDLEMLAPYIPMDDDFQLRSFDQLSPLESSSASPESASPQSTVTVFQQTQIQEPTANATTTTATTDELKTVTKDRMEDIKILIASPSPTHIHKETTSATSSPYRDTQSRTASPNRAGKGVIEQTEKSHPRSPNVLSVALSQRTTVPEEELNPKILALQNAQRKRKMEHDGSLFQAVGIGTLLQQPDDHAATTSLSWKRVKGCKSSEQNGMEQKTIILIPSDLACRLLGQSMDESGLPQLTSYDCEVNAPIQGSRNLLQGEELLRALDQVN
Chain of Bile acid receptor (Homo sapiens) (Q96RI1 whole entry, looked up): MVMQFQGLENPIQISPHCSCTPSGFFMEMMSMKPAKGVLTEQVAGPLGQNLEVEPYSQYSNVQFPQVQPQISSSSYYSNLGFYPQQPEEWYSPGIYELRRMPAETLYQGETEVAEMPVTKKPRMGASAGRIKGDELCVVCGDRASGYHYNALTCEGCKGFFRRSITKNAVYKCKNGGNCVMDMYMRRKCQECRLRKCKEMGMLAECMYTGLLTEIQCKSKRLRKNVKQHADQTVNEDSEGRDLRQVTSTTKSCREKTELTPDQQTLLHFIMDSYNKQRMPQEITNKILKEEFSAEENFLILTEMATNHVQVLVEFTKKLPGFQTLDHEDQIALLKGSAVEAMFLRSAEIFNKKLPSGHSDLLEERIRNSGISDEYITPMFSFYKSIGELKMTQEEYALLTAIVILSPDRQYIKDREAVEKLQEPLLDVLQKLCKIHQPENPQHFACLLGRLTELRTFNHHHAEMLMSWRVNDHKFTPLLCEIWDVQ

As a reminder, the AC50 is the midpoint of the concentration-response curve, whichever way the signal moves. As for `N#Cc1nn(-c2c(Cl)cc(C(F)(F)F)cc2Cl)c(N)c1S(=O)C(F)(F)F` (stereo not drawn), the result in [1], in assay [2], in assay [3], in [4], in assay [5] and in assay [6] was inactive. Besides, the compound was classed as inactive in assay [7], in [8] and in [9]. The half-maximal activity concentration (AC50) is 29 µM (active) in assay [3], 44.7 µM (active) in assay [8] and 38.8 µM (active) in assay [9].
In the case of `CON(C)C(=O)Nc1ccc(Cl)c(Cl)c1`, the compound was called inactive in assay [1], in [3], in [4], in assay [5], in assay [6] and in assay [7]. Besides, the outcome in assay [8] and in assay [9] was inactive.
Take `CC(C)(C)c1ccc(CSc2cnn(C(C)(C)C)c(=O)c2Cl)cc1`: the call in assay [1], in [2], in assay [3], in assay [5], in [6] and in assay [8] was inactive. The figures for the AC50 in assay [4], in assay [7] and in assay [9] were 9.92 µM (active), 0.407 µM (active) and 7.83 µM (active), respectively.
As to `O=C(O)c1nc(Cl)ccc1Cl`, the compound was called inactive in [1], in assay [3], in assay [4], in assay [5], in assay [6] and in assay [7]. Besides, the outcome in [8] and in assay [9] was inactive.
On to `CN(C)C(=S)SSC(=S)N(C)C`, for which the call in [1], in [2], in assay [3], in [4], in [5] and in assay [6] was inactive. Moreover, the compound was called inactive in assay [7], in assay [8] and in [9].
As for `CCCCC(CC)COC(=O)c1ccccc1C(=O)OCC(CC)CCCC` (stereo not drawn), the outcome in [1], in [2], in assay [3], in assay [4], in assay [5] and in [6] was inactive. Also, the compound was classed as inactive in assay [7], in assay [8] and in [9].
As to `CCNc1nc(Cl)nc(NC(C)C)n1`, the compound was classed as inactive in [1], in assay [3], in assay [4], in assay [5], in [6] and in [7]. Besides, the result in [8] and in [9] was inactive.
As for `COc1nc(C)nc(NC(=O)NS(=O)(=O)c2ccccc2Cl)n1`, the result in assay [1], in [3], in assay [4], in assay [5], in [6] and in [7] was inactive. Moreover, the outcome in assay [8], in assay [10] and in [9] was inactive.
Turning to `CS/C(C)=N/OC(=O)N(C)SN(C)C(=O)O/N=C(\C)SC`, the result in assay [1], in assay [2], in assay [3], in assay [4], in assay [5] and in assay [6] was inactive. The result in assay [7], in assay [8] and in assay [9] was inactive.
Take `CCCCOC(=O)c1ccccc1C(=O)OCCCC`: the outcome in assay [1], in [3], in [4], in assay [5], in [6] and in assay [7] was inactive. Besides, the compound was called inactive in assay [8], in [10] and in assay [9]. Besides, the half-maximal activity concentration (AC50) in [7] was 59.5 µM (active); in assay [9] it was 41.4 µM (active).
Turning to `Fc1ccc(Oc2ccnc3cc(Cl)cc(Cl)c23)cc1`, the compound was called inactive in assay [1], in assay [2], in assay [3], in assay [4], in assay [5] and in assay [6]. Moreover, the compound was called inactive in assay [7], in [8] and in [9].
For the compound `CC(C)Oc1cc(-n2nc(C(C)(C)C)oc2=O)c(Cl)cc1Cl`, the outcome in assay [1], in assay [2], in [3], in assay [4], in assay [5] and in assay [6] was inactive. The compound was classed as inactive in assay [7] and in assay [8]. Further, the AC50 in assay [9] is 25.1 µM (active).
Take `CC(C)C1(C)N=C(c2nc3ccccc3cc2C(=O)O)NC1=O` (stereo not drawn): the call in [1], in assay [2], in assay [3], in assay [4], in assay [5] and in assay [6] was inactive. Also, the call in assay [7], in assay [8] and in assay [9] was inactive.
As for `CCOC(=O)CC(SP(=S)(OC)OC)C(=O)OCC` (stereo not drawn), the call in [1], in [3], in [4], in assay [5], in assay [6] and in assay [7] was inactive. Besides, the result in [8] was inactive. Further, the AC50 was 24.4 µM (active) in [7]; 100 µM (active) and 13.2 µM (active) in assay [9].
